Measurements as given in PubChem BioAssay AID1159580 (chemical genetic matrix, 2015).
Among all 5,500 compounds or so, about 2,000 (36%) were called active. Not shown: some 18% with an inconclusive outcome. Cut-off read from the data, not from the text of the source: active = normalized growth mostly below about 0.91 (no sharp cut-off); inconclusive = no clear call, values can overlap the other calls; inactive = mostly above about 0.92. The list shows a part of the results.

Assay: chemical genetic growth profiling, strain panel (AID 1159580);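 note: tested at 20 µM; growth read once vehicle control cultures reached saturation at 30 °C; 1 = growth at the plate median or of vehicle wells; lower values mean less growth of the strain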
Details: growth OD

Measured: normalized growth

CCCC(C)C1(CC)C(=O)N=C(S)NC1=O (configuration not stated)
active: S. cerevisiae deletion strains, locus YKL085W, strain MDH1 (second series), hits give low values 0.309 | S. cerevisiae deletion strains, locus YKL085W, strain MDH1, hits give low values 0.309 | S. cerevisiae deletion strains, locus YKR001C, strain vps1, hits give low values 0.0973 | S. cerevisiae deletion strains, locus YLR102C, strain apc9, hits give low values 0.0762 | S. cerevisiae deletion strains, locus YLR268W, strain sec22, hits give low values 0.0785 | S. cerevisiae deletion strains, locus YLR371W, strain rom2, hits give low values 0.077 | S. cerevisiae deletion strains, locus YLR418C, strain cdc73, hits give low values 0.0993 | S. cerevisiae deletion strains, locus YML032C, strain rad52, hits give low values 0.789 | S. cerevisiae deletion strains, locus YML124C, strain tub3, hits give low values 0.113 | S. cerevisiae deletion strains, locus YMR078C, strain ctf18, hits give low values 0.124 | S. cerevisiae deletion strains, locus YMR223W, strain ubp8, hits give low values 0.0719 | S. cerevisiae deletion strains, locus YNL250W, strain rad50, hits give low values 0.434 | S. cerevisiae deletion strains, locus YNL271C, strain bni1, hits give low values 0.163 | S. cerevisiae deletion strains, locus YNL298W, strain CLA4, hits give low values 0.372 | S. cerevisiae deletion strains, locus YNL307C, strain MCK1, hits give low values 0.0689 | S. cerevisiae deletion strains, locus YOL147C, strain pex11, hits give low values 0.677 | S. cerevisiae deletion strains, locus YOR136W, strain idh2, hits give low values 0.0798 | S. cerevisiae deletion strains, locus YOR184W, strain ser1, hits give low values 0.0729 | S. cerevisiae deletion strains, locus YOR316C, strain cot1, hits give low values 0.0718 | S. cerevisiae deletion strains, locus YPR119W, strain clb2, hits give low values 0.101 | S. cerevisiae deletion strains, locus YPR163C, strain tif3, hits give low values 0.0717 | S. cerevisiae deletion strains, locus YPR167C, strain met16, hits give low values 0.0756 | S. cerevisiae deletion strains, strain wtn01, hits give low values 0.06
inactive: S. cerevisiae deletion strains, locus YJR075W, strain HOC1, hits give low values 1 | S. cerevisiae deletion strains, locus YKL009W, strain mrt4, hits give low values 0.908 | S. cerevisiae deletion strains, locus YKL068W, hits give low values 0.947 | S. cerevisiae deletion strains, locus YKL160W, strain elf1, hits give low values 0.982 | S. cerevisiae deletion strains, locus YKL190W, strain CNB1, hits give low values 1.02 | S. cerevisiae deletion strains, locus YKR026C, strain gcn3, hits give low values 0.984 | S. cerevisiae deletion strains, locus YKR091W, strain srl3, hits give low values 1.01 | S. cerevisiae deletion strains, locus YLL001W, strain dnm1, hits give low values 0.986 | S. cerevisiae deletion strains, locus YLL026W, hits give low values 1 | S. cerevisiae deletion strains, locus YLL041C, strain sdh2, hits give low values 0.994 | S. cerevisiae deletion strains, locus YLR027C, strain aat2, hits give low values 0.998 | S. cerevisiae deletion strains, locus YLR039C, strain RIC1, hits give low values 1.06 | S. cerevisiae deletion strains, locus YLR058C, strain SHM2, hits give low values 1 | S. cerevisiae deletion strains, locus YLR113W, strain HOG1, hits give low values 0.98 | S. cerevisiae deletion strains, locus YLR221C, strain rsa3, hits give low values 0.987 | S. cerevisiae deletion strains, locus YLR258W, strain gsy2, hits give low values 1 | S. cerevisiae deletion strains, locus YLR262C, strain YPT6 (second series), hits give low values 0.918 | S. cerevisiae deletion strains, locus YLR262C, strain YPT6, hits give low values 1.01 | S. cerevisiae deletion strains, locus YLR320W, strain mms22, hits give low values 0.987 | S. cerevisiae deletion strains, locus YLR330W, strain CHS5, hits give low values 1.01 | S. cerevisiae deletion strains, locus YLR342W, strain FKS1 (second series), hits give low values 1.04 | S. cerevisiae deletion strains, locus YLR342W, strain FKS1, hits give low values 0.998 | S. cerevisiae deletion strains, locus YLR357W, strain rsc2, hits give low values 0.961 | S. cerevisiae deletion strains, locus YLR370C, strain arc18, hits give low values 0.984 | S. cerevisiae deletion strains, locus YLR384C, strain iki3, hits give low values 1 | S. cerevisiae deletion strains, locus YML016C, strain PPZ1, hits give low values 1 | S. cerevisiae deletion strains, locus YML120C, strain ndi1, hits give low values 0.988 | S. cerevisiae deletion strains, locus YMR058W, strain fet3, hits give low values 1 | S. cerevisiae deletion strains, locus YMR125W, strain sto1, hits give low values 0.974 | S. cerevisiae deletion strains, locus YMR129W, hits give low values 0.971 | S. cerevisiae deletion strains, locus YMR205C, strain PFK2, hits give low values 0.97 | S. cerevisiae deletion strains, locus YMR231W, strain pep5, hits give low values 1 | S. cerevisiae deletion strains, locus YMR263W, strain SAP30, hits give low values 1.01 | S. cerevisiae deletion strains, locus YMR307W, strain GAS1, hits give low values 0.992 | S. cerevisiae deletion strains, locus YNL067W, strain RPL9B, hits give low values 1.01 | S. cerevisiae deletion strains, locus YNL071W, strain lat1, hits give low values 1 | S. cerevisiae deletion strains, locus YNL128W, strain TEP1, hits give low values 1 | S. cerevisiae deletion strains, locus YNL153C, strain GIM3, hits give low values 0.999 | S. cerevisiae deletion strains, locus YNL183C, strain NPR1, hits give low values 0.923 | S. cerevisiae deletion strains, locus YNL209W, strain ssb2, hits give low values 0.982 | S. cerevisiae deletion strains, locus YNL233W, strain BNI4, hits give low values 0.999 | S. cerevisiae deletion strains, locus YNL248C, strain rpa49, hits give low values 0.988 | S. cerevisiae deletion strains, locus YNL322C, strain KRE1 (second series), hits give low values 0.979 | S. cerevisiae deletion strains, locus YNL322C, strain KRE1, hits give low values 1.01 | S. cerevisiae deletion strains, locus YNR049C, strain mso1, hits give low values 0.992 | S. cerevisiae deletion strains, locus YNR052C, strain pop2, hits give low values 1.01 | S. cerevisiae deletion strains, locus YOL006C, strain TOP1, hits give low values 1.03 | S. cerevisiae deletion strains, locus YOL012C, strain htz1 0.212 | S. cerevisiae deletion strains, locus YOR001W, strain rrp6, hits give low values 0.98 | S. cerevisiae deletion strains, locus YOR061W, strain CKA2, hits give low values 1.01 | S. cerevisiae deletion strains, locus YOR069W, strain VPS5, hits give low values 1.01 | S. cerevisiae deletion strains, locus YOR070C, strain gyp1, hits give low values 1 | S. cerevisiae deletion strains, locus YOR080W, strain dia2, hits give low values 0.989 | S. cerevisiae deletion strains, locus YOR083W, strain WHI5, hits give low values 0.988 | S. cerevisiae deletion strains, locus YOR106W, strain vam3, hits give low values 0.979 | S. cerevisiae deletion strains, locus YOR144C, strain elg1, hits give low values 1 | S. cerevisiae deletion strains, locus YOR231W, strain MKK1, hits give low values 0.994 | S. cerevisiae deletion strains, locus YOR265W, strain rbl2, hits give low values 0.986 | S. cerevisiae deletion strains, locus YOR270C, strain vph1, hits give low values 0.969 | S. cerevisiae deletion strains, locus YOR290C, strain snf2, hits give low values 0.997 | S. cerevisiae deletion strains, locus YPL051W, strain arl3, hits give low values 1 | S. cerevisiae deletion strains, locus YPL055C, strain LGE1, hits give low values 1.01 | S. cerevisiae deletion strains, locus YPL078C, strain atp4, hits give low values 0.981 | S. cerevisiae deletion strains, locus YPL106C, strain sse1, hits give low values 0.977 | S. cerevisiae deletion strains, locus YPL240C, strain hsp82, hits give low values 0.991 | S. cerevisiae deletion strains, locus YPL241C, strain CIN2, hits give low values 1.02 | S. cerevisiae deletion strains, locus YPL256C, strain CLN2, hits give low values 0.977 | S. cerevisiae deletion strains, locus YPR141C, strain kar3, hits give low values 0.983 | S. cerevisiae strains, strain wild type, hits give low values 1.01
